Drawing on ChEMBL document CHEMBL4808148, “HDAC6 screening dataset using tau-based substrate in an enzymatic assay yields selective inhibitors and activators” (2021), this text covers inhibition for 44 compounds.

Out of some 5,600 compounds screened, about 390 (7%) showed an effect of 50% or more. This excerpt belongs to a sample that is enriched for strong results. Residues, ends and D or L forms follow the SMILES beside them.

The target of the test is T1, Protein deacetylase HDAC6 (Homo sapiens) (UniProt Q9UBN7).
T1 sequence (whole entry): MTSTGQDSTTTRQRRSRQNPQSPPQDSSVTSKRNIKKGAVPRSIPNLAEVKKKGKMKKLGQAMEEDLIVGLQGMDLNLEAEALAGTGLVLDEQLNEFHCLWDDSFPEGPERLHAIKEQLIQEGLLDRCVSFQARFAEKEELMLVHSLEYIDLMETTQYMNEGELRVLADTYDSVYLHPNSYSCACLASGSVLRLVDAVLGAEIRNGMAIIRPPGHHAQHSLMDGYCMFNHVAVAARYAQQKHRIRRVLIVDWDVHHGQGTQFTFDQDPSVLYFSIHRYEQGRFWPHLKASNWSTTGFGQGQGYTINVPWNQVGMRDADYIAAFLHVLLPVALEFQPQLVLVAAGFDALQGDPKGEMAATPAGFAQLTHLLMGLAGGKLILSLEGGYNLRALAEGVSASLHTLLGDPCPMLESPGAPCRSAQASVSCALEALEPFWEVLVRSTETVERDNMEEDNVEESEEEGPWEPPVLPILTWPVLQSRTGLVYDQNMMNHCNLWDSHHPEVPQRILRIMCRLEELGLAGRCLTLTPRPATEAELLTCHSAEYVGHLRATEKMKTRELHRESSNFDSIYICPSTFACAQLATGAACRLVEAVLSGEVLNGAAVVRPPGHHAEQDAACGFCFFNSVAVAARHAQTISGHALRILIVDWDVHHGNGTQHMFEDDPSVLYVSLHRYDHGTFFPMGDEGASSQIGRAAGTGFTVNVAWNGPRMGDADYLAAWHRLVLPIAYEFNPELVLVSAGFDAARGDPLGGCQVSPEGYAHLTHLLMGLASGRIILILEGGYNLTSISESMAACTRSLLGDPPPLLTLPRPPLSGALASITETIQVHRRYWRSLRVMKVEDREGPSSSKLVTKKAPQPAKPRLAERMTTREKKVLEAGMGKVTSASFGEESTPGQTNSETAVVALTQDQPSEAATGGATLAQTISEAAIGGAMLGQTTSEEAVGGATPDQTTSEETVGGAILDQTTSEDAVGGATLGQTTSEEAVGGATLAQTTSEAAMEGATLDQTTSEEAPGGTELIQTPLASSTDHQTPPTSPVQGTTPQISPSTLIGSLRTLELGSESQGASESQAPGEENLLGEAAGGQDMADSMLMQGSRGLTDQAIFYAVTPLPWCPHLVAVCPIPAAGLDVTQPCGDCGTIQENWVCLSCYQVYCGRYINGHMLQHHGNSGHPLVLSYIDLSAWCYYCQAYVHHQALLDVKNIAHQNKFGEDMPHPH
To be noted: at 10 µM.
For orientation: inhibition means the change of the read-out against control, counted positive when it falls. On to `O=C(/C=C/C=C/c1ccc2c(c1)OCO2)N1CCCCC1`, for which the inhibition was determined as 115%. Then `CC(C)C[C@H](NC(=O)[C@@H](Cc1c[nH]c2ccccc12)NC(=O)[C@H](Cc1ccc(O)cc1)NC(=O)[C@H](CO)NC(=O)[C@H](Cc1c[nH]c2ccccc12)NC(=O)[C@H](Cc1c[nH]cn1)NC(=O)[C@@H]1CCC(=O)N1)C(=O)N[C@@H](CCCNC(=N)N)C(=O)N1CCC[C@H]1C(=O)NCC(N)=O`, with -2.71%; and `N=C(N)NCCCC(NC(=O)C1CCCN1C(=O)C1CSSCCC(=O)NC(Cc2ccc(O)cc2)C(=O)NC(Cc2ccccc2)C(=O)NC(CCC(N)=O)C(=O)NC(CC(N)=O)C(=O)N1)C(=O)NCC(N)=O` (centres undefined), with 12.1%; and `CC#CCC(C)[C@H](O)/C=C/[C@@H]1[C@H]2C/C(=C/CCCC(=O)O)C[C@H]2C[C@H]1O` (some centres undefined), with -9.51%. Then `O=C(COc1ccc(Cl)cc1)N1CCN(Cc2ccc3c(c2)OCO3)CC1`, with 6.09%; and `COc1cccc(-c2cc(NCc3ccc4c(c3)OCO4)nc(N)n2)c1`, with 68.7%; and `CCCCCCCC/C=C\CCCCCCCC(=O)N[C@@H](CO)Cc1ccc(O)cc1`, with 27.9%. For `O=C(O)c1cc(O)c2c(c1)C(=O)c1cccc(O)c1C2=O`, the inhibition came out at 24.6%. For `Cc1cccc(CCN2CCC(C(=O)c3ccc(NS(C)(=O)=O)cc3)CC2)n1` the value was 25.6%. Then `Cc1cc(C)c(N)c(C#Cc2cccc(F)c2)n1`, with 103%; and `C[N+]1(CCCCC[N+]2(C)CCCC2)CCCC1`, with 1.14%; and `Oc1cccc(O)c1`, with 1.38%. For `COc1cnc(-n2cnc(C)n2)c2[nH]cc(C(=O)C(=O)N3CCN(C(=O)c4ccccc4)CC3)c12` the value was 12.8%; for `CS(=O)(=O)c1ccc(-c2cnc(NCc3ccco3)n3cnnc23)cc1`, 7.67%.

In the case of `O=C(Nc1ccccc1)c1cc([N+](=O)[O-])ccc1Cl`, the inhibition amounted to -6.48%. For the compound `Cc1cc(=O)oc2cc(O)ccc12`, the inhibition turned out to be 35.6%.

With `Cc1cc(N2CCCCC2)nc2ccccc12`, the inhibition worked out at 12.2%. For `COC(=O)c1cnn(-c2ccc(F)cc2F)c1/C=N/NC(=S)NC(C)(C)C` the value was 0.12%; for `COC(=O)c1ccc(O)cc1`, 16.3%; for `CCCc1nc2c(C)cc(-c3nc4ccccc4n3C)cc2n1Cc1ccc(-c2ccccc2C(=O)O)cc1`, 65%. For `O=C(NCCCCCCNC(=O)ON=C1CCCCC1)ON=C1CCCCC1` the value was 40.7%. Then `c1ccc(N2CCN(Cc3nc4ccccc4[nH]3)CC2)nc1`, with 20.5%; and `COc1cc(C(=O)O)ccc1NC(=O)[C@@H]1N[C@@H](CC(C)(C)C)[C@](C#N)(c2ccc(Cl)cc2F)[C@H]1c1cccc(Cl)c1F`, with 11.2%. On to `COc1cc(/C=C/C(=O)CC(=O)/C=C/c2ccc(O)c(OC)c2)ccc1O`, for which the inhibition is 38.8%. For `NCC(=O)N[C@@H](CCC(N)=O)C(=O)O` (H-Gly-Gln-OH) the value was 29.1%; for `CC(C(=O)O)c1ccc(C(=O)c2cccs2)cc1` (centres undefined), -7.49%. Then `Cc1noc2c1-c1ccccc1C(c1ccc(Cl)cc1)=N[C@H]2CC(N)=O`, with 43.6%. For `Cc1ccc(NC2=CC(=O)c3sc(C)nc3C2=O)cc1` the value was 53.2%. As to `CSc1ccc2c(c1)N(CCC1CCCCN1C)c1ccccc1S2` (centres undefined), the inhibition was 21.9%. For `O=C(Nc1ccc(N2CCC(C(=O)N3CCOCC3)CC2)cc1)c1cnc(Oc2ccccc2)nc1` the value was 3.27%.

Take `CN1CCc2cccc3c2[C@H]1Cc1ccc(O)c(O)c1-3`: the inhibition stood at -6.04%. As to `COc1ccc(S(=O)(=O)N2c3ccc(Cl)cc3[C@](O)(c3ccccc3Cl)[C@@H]2C(=O)N2CCC[C@H]2C(N)=O)cc1OC`, the inhibition was found to be -7.22%. For `CC1=NN(c2ccc(C(=O)O)cc2)C(=O)/C1=C\c1ccc(-c2cc(C)c(C)cc2[N+](=O)[O-])o1` the value was -7.66%; for `COc1cc2ncnc(Nc3cccc(Br)c3)c2cc1OC`, 16.9%; for `CCCn1c(=O)c2[nH]c(-c3cnn(Cc4cccc(C(F)(F)F)c4)c3)nc2n(CC)c1=O`, 101%. On to `CCCC(=O)C1CCN(c2ncnc3c2CN(C(=O)c2ccc(-c4ccccc4)cc2)CC3)CC1`, for which the inhibition turned out to be 2.41%. Turning to `CNC(=O)c1ccc2c(c1)NC(=O)/C2=C(\Nc1cccc(CN(C)C)c1)c1ccccc1`, the inhibition is 23.6%. Then `Cc1ccc(C(=O)Cn2c3c(sc2=N)CCCC3)cc1`, with 102%; and `N#C/C(=C\c1ccc(O)c(O)c1)C(=O)NCc1ccccc1`, with 53%; and `CC(=O)NC[C@H]1CN(c2ccc(-c3ccc(CNCc4cnn[nH]4)cc3)c(F)c2)C(=O)O1`, with 35.9%. As for `O=c1c(-c2ccccc2)c1-c1ccccc1`, the inhibition was 68.4%. Turning to `COc1ccc(Nc2nccc(NCCO)n2)cc1`, the inhibition was 37.2%.

As to `COc1cc2c(cc1OC)C(c1ccc(N)cc1)=NNC(=O)C2`, the inhibition was -3.23%.

`COc1ccc(-c2coc3cc(O)ccc3c2=O)cc1`: the inhibition came to 99.6%.
